Drawing on PubChem BioAssay (NCI), this text covers growth for 29 compounds.

Compounds without any hit were thinned out: in the full panel of roughly 83,000, 20% have a hit.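 The endpoint reported here, percent growth, reads 100 for growth as untreated, 0 for no net growth and -100 for all cells dead.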 Values without a mark were called inactive. Active and inactive are the calls of the source. The calls were made as follows: active = growth percent below 10; inactive = the rest.

Experiment in all cases: NCI-60 one-dose screen, 48 h (100 = growth as untreated, 0 = no growth, -100 = all killed)
What all share (conditions): 10 µM unless noted

The subject of experiment [1] is NCI-H23 lung.
The subject of experiment [2] is NCI-H226 lung.
The subject of experiment [3] is NCI-H322M lung.
Experiment [4] concerns HOP-62 NSCLC.
Experiment [5] has as its system NCI-H460 lung.
For experiment [6], the system named is HOP-92 NSCLC.
The test system of experiment [7] is NCI-H522 lung.
The subject of experiment [8] is A549/ATCC NSCLC.
For experiment [9], the system named is 786-0 renal.

With `C/C(=N\NC(=O)Cn1c(-c2ccc(S(C)(=O)=O)cc2)nc2cc(Cl)ccc21)c1ccc(Cl)cc1`, the growth was 83% in experiment [1]; 79% in experiment [2]; 86% in experiment [3]; 80.9% in experiment [4]; 82.8% in experiment [5]; 86.2% in [6]. For the same compound, the growth in experiment [7] is 74.9%; in [8], 66.7%; in experiment [9], 92.1%.

As to `NC(N)=N/N=C(/c1ccccc1)c1ccccc1F`, the growth was 34.4% in experiment [1]; 14.4% in [2]; 62% in [3]; 17.5% in experiment [4]; 13.2% in experiment [5]; 57.8% in experiment [6]. Moreover, the growth in [7] was 4.97% (active); in experiment [8] it was 28.4%; in experiment [9], -26.2% (active).

In the case of `CN1CCN(c2ccc(Nc3ncc(Cl)c(NC[C@@H]4CCCO4)n3)cc2)CC1`, the growth is 15.8% in experiment [1]; 8.99% (active) in [2]; 35.9% in [3]; 7.27% (active) in experiment [4]; 13.2% in experiment [5]; 3.21% (active) in experiment [6]. The growth was 25.6% in experiment [7], 22.8% in experiment [8] and 26% in experiment [9].

`CCC(=O)OC1=C(C)SC2=NC(c3ccc(Cl)c(Cl)c3)=CC(c3cc(OC)c(OC)c(OC)c3)N21` (stereo unspecified): the growth in experiment [1] is 98.5%; in experiment [2], 95%; in experiment [3], 97.4%; in experiment [4], 95.9%; in [5], 108%; in [6], 67.9%. Further, the growth is 97.8% in experiment [7], 105% in experiment [8] and 104% in [9].

As for `O=C(c1ccccc1)c1ccc(N2C(=O)C3C4c5ccccc5C(/C=C/C(=O)c5ccccn5)(c5ccccc54)C3C2=O)cc1` (stereo unspecified), the growth in experiment [1] is 14.2%; in [2] it was 12.7%; in [3], 74.9%; in [4], 24.3%; in experiment [5], 6.4% (active); in experiment [6], 55.6%. Besides, the figures for the growth in experiment [7], in experiment [8] and in experiment [9] were 30.6%, 44.3% and 2.11% (active), respectively.

For the compound `COc1cc2cc(Oc3ccc(NC(=O)Nc4cc(C(F)(F)F)cc(C(F)(F)F)c4)cc3)c(C)nc2cc1OCCN1CCCCC1`, the growth in experiment [1] was -73.3% (active); in [2], 22.1%; in experiment [3], -87.1% (active); in [4], -50% (active); in [5] it was -78% (active); in experiment [6], 42.2%. Also, the growth was -53% (active) in [7], -64.9% (active) in experiment [8] and -83.6% (active) in experiment [9].

In the case of `O=C1c2ccccc2C2(c3ccc(O)cc3)c3ccccc3Oc3cccc1c32` (stereo unspecified), the growth in experiment [1] was 33.4%; in [2], 85.9%; in experiment [3], 32.5%; in experiment [4] it was 31.5%; in experiment [5] it was 11.3%; in experiment [6], 29.9%. The values for the growth in experiment [7], in [8] and in experiment [9] were 48.6%, 29% and 40.6%, respectively.

On to `CSc1nc2sc3cc(Cl)ccc3n2c(=N)c1C#N`, for which the growth in experiment [1] was 82.2%; in experiment [2], 57%; in experiment [3] it was 107%; in [4] it was 119%; in experiment [5], 92.7%; in experiment [6], 77%. The results for the growth in [7], in experiment [8] and in experiment [9] were 94.3%, 62.3% and 47.6%, respectively.

For the compound `CCc1cc(Cc2cc(CC)cc(C(C)(C)C)c2O)c(O)c(C(C)(C)C)c1`, the growth is 17.5% in experiment [1]; 48.6% in [2]; 50% in experiment [3]; 34.7% in experiment [4]; 4.34% (active) in experiment [5]; -22.6% (active) in [6]. Besides, the growth in experiment [7] is 22.2%; in [8], 23.8%; in experiment [9] it was 23.6%.

In the case of `CCCCN1CCN(c2ccc3nc(-c4ccc5nc(-c6ccc(OCC)c(OCC)c6)[nH]c5c4)[nH]c3c2)CC1`, the growth in [1] was -55.9% (active); in [2], 16.2%; in experiment [3] it was 14.1%; in [4] it was -69.7% (active); in experiment [5], -84.3% (active); in experiment [6], 81.3%. Further, the results for the growth in [7], in experiment [8] and in experiment [9] were -32.2% (active), 37.7% and -87.4% (active), respectively.

Consider `CN(C)CN1CCN(c2ccc3nc(-c4ccc5nc(-c6ccc(C(F)(F)F)cc6)[nH]c5c4)[nH]c3c2)CC1`, for which the growth was 55.6% in experiment [1]; 64.2% in experiment [2]; 87.1% in [3]; 57.6% in [4]; 10.6% in experiment [5]; 75.8% in experiment [6]. The growth in [7] is 42.1%; in experiment [8], 83.8%; in [9] it was 78.5%.

`COc1cc(-c2ccc(-c3ccc(C(=N)N)nc3)s2)cc(OC)c1OC`: the growth was 72.2% in experiment [1]; 102% in experiment [2]; 70.3% in experiment [3]; 67.9% in experiment [4]; 25.7% in [5]; 49% in experiment [6]. Besides, the growth in [7] was 77%; in [8], 61.3%; in [9], 40.3%.

In the case of `CC(C)n1nc(C#Cc2cccc(NC(=O)c3cccc(C(F)(F)F)c3)c2)c2c(N)ncnc21`, the growth in [1] was -3.4% (active); in [2] it was -0.0561% (active); in experiment [3], -18.3% (active); in [4], -37.9% (active); in experiment [5] it was 5.91% (active); in experiment [6], -33.7% (active). Also, the results for the growth in [7], in [8] and in [9] were -18.6% (active), -14.4% (active) and -20.9% (active), respectively.

As for `Nc1ccn(C2OC(F)(CO)C(O)C2F)c(=O)n1` (stereo unspecified), the growth is 10.3% in experiment [1]; 89.4% in experiment [2]; 71.1% in experiment [3]; 17.3% in experiment [4]; 12.7% in experiment [5]; 53.3% in experiment [6]. The growth is 32.8% in [7], 21.8% in experiment [8] and 10.9% in [9].

For the compound `CCCCOc1ccc(NC(=O)n2nc(N=NN(C)C)c3ccc(Cl)cc32)cc1`, the growth in experiment [1] was 94.2%; in [2] it was 96.3%; in experiment [3] it was 99.4%; in experiment [4] it was 88.3%; in experiment [5], 110%; in [6], 93%. The growth in experiment [7] is 90.1%; in experiment [8], 111%; in experiment [9], 109%.

As for `O=C(NCc1cccnc1)c1cc(-c2csc3c(=O)cc(N4CCOCC4)oc23)cc2c1OCCO2`, the growth in experiment [1] was 50.3%; in [2], 49.8%; in experiment [3], 40%; in [4] it was 30.9%; in experiment [5], 52.5%; in experiment [6], 19.3%. Also, the values for the growth in [7], in [8] and in experiment [9] were 28.4%, 40.2% and 43.5%, respectively.

Turning to `CC(/C=N/NC(=O)c1cc(-c2ccco2)[nH]n1)=C\c1ccccc1`, the growth in experiment [1] was 93%; in experiment [2], 88.5%; in experiment [3], 93.3%; in [4], 95.4%; in [5] it was 127%; in [6], 57.6%. Moreover, the growth is 110% in [7], 105% in experiment [8] and -91.2% (active) in experiment [9].

As to `CCOC(=O)C1=C(C)NC(SCc2nnc(-c3ccc(Cl)cc3)o2)=NC1c1ccc(Cl)cc1Cl` (stereo unspecified), the growth in experiment [1] is 66%; in experiment [2], 79%; in [3], 78.9%; in experiment [4], 82.5%; in [5], 59.2%; in experiment [6] it was 26.4%. Moreover, the values for the growth in experiment [7], in [8] and in experiment [9] were 50.2%, 53.5% and 65.2%, respectively.

Consider `N=C(N)c1ccc(-c2ccc(-c3ccc(Cl)cn3)s2)cc1`, for which the growth was 67.8% in experiment [1]; 83.8% in experiment [2]; 4.72% (active) in [3]; 56.3% in experiment [4]; -46.5% (active) in experiment [5]; 34.7% in experiment [6]. The growth in [7] was 48.7%; in experiment [8], 27.6%; in experiment [9], 52.9%.

For `COc1ccc(/C=C(\C#N)n2nnc3cc(F)c(F)cc32)c(OC)c1OC`, the growth in [1] was 71.8%; in experiment [2] it was 83%; in experiment [3], 76%; in experiment [4], 82.9%; in [5] it was 71.4%; in experiment [6], 83.5%. For the same compound, the growth in experiment [7] is 51.4%; in [8] it was 84.2%; in experiment [9], 93.9%.

As for `O=C1Nc2ccc(Cl)cc2/C1=N/N=C/c1c[nH]c2ccccc12`, the growth in [1] was 86.1%; in [2], 81.9%; in experiment [3] it was 75.5%; in [4] it was 80.4%; in [5], 72%; in experiment [6] it was 93.1%. In addition, the growth in experiment [7] is 73.2%; in experiment [8], 87.2%; in experiment [9], 95.8%.

Regarding `CCOC(=O)c1cnn2c(-c3ccc(Cl)cc3)nc(NCc3ccccc3)nc12`, the growth in experiment [1] is 58.4%; in experiment [2] it was 89.3%; in experiment [3], 99.2%; in [4], 93.5%; in [5] it was 78.1%; in experiment [6], 64.2%. The growth in experiment [7] was 81.5%; in experiment [8], 84.9%; in experiment [9], 6.24% (active).

With `Cc1nc(Nc2ccccn2)sc1C(=O)/C=C/c1ccc(Br)cc1`, the growth was 88.3% in experiment [1]; 85.6% in experiment [2]; 80% in [3]; 63.4% in experiment [4]; 92% in experiment [5]; 96.3% in [6]. Further, the growth in [7] was 61.5%; in [8], 86.2%; in [9], 96.9%.

For `CCCCCCNCc1cc(C(C)(C)C)cc(CNCCCCCC)c1O`, the growth is -8.06% (active) in experiment [1]; -60.5% (active) in [2]; -78.9% (active) in experiment [3]; -90.1% (active) in [4]; -76.3% (active) in experiment [5]; -36.3% (active) in [6]. Besides, the growth is -66% (active) in experiment [7], -85.4% (active) in experiment [8] and -90.5% (active) in experiment [9].

On to `Cl.Fc1c[c-]c(-c2ccccn2)c(F)c1.[Pt].c1ccc([PH+](c2ccccc2)c2ccccc2[PH+](c2ccccc2)c2ccccc2)cc1`, for which the growth was -84.6% (active) in [1]; -70% (active) in experiment [2]; -99.4% (active) in [3]; -62.2% (active) in [4]; -73.2% (active) in experiment [5]; -68% (active) in [6]. In addition, the growth in [7] is -63% (active); in [8], -68.9% (active); in experiment [9] it was -73.9% (active).

With `COC(=O)/C(=C\c1ccc(OC)cc1)C(=O)N1c2ccccc2Sc2ccccc21`, the growth was 72.7% in [1]; 75.1% in experiment [2]; 83% in experiment [3]; 64% in experiment [4]; 96.7% in experiment [5]; 38.7% in experiment [6]. Further, the growth in experiment [7] was 2.63% (active); in experiment [8] it was 56.2%; in experiment [9] it was 70.5%.

Consider `CCN(CC)CCNc1ccc(C)c2sc3cc(C)ccc3c(=O)c12`, for which the growth was 72.3% in experiment [1]; 95.5% in [2]; 68.8% in [3]; 62.9% in experiment [4]; 43% in experiment [5]; 25.2% in experiment [6]. The growth in experiment [7] was 44.2%; in experiment [8], 56.2%; in [9], 42.9%.

Take `CC(c1ccc(-n2cccn2)cc1)c1cnc(N2CCc3ccc(C(N)=O)cc3C2)s1` (stereo unspecified): the growth was 59% in experiment [1]; 43.6% in [2]; 86.8% in experiment [3]; 82.2% in [4]; 74.5% in experiment [5]; 71% in [6]. Also, the figures for the growth in experiment [7], in experiment [8] and in experiment [9] were 41%, 65.8% and 65.8%, respectively.

`O=C1Nc2ccccc2SC1C1SC(=S)N(Cc2ccccc2)C1=O` (stereo unspecified): the growth in experiment [1] was 96.5%; in experiment [2], 107%; in experiment [3] it was 113%; in experiment [4], 110%; in experiment [5] it was 106%; in experiment [6], 53.1%. The growth was 100% in [7], 93% in experiment [8] and 100% in [9].
